Source: PubChem BioAssay (NCATS)
Results filed as inconclusive are left out. Activity calls are given as the source filed them. Unless noted, calls come from the whole dose curve; as a rule, active = well fitted curve in the direction sought with a large enough effect; inconclusive = small, poorly fitted or top-dose-only effect, or another doubt; inactive = no such curve, though single readings can be large; an effect the other way counts as inactive or inconclusive.

What was measured:
[1] = target: Glucocorticoid receptor (Homo sapiens) (UniProt P04150); experiment: GR-GFP Redistribution (AID 450;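 active = compounds whose dose series gives a full or clear partial fitted curve of increased nuclear translocation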; note: potency is the fitted concentration of half-maximal effect); details: U2OS GR-GFP nuclear translocation, laser cytometry, 2 h
Sequence of Glucocorticoid receptor (Homo sapiens) (P04150 whole entry, looked up): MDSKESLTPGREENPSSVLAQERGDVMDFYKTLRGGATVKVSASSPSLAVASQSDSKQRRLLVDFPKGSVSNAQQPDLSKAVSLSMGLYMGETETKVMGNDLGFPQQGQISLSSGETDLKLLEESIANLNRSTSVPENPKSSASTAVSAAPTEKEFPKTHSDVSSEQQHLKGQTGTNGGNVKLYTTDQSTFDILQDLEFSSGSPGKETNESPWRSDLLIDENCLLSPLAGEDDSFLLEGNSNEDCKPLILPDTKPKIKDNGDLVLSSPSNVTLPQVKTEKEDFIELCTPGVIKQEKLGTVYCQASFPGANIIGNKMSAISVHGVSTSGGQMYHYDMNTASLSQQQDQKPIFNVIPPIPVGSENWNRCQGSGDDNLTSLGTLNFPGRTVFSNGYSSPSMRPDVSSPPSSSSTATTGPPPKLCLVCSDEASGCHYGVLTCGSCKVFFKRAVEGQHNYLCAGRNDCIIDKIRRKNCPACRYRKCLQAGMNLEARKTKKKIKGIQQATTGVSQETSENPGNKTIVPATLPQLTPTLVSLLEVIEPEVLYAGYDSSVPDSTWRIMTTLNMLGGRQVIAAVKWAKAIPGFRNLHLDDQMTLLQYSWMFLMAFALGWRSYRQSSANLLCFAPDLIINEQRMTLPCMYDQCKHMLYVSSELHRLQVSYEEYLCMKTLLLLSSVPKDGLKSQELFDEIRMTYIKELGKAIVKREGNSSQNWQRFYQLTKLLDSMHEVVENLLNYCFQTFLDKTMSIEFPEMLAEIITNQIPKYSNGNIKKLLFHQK

[2] = target: Mitogen-activated protein kinase 10 (Mus musculus) (UniProt Q61831); experiment: JNK3 AlphaScreen Assay (AID 530; active = well fitted curve in either direction with a large enough effect, not every such curve was filed as active;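 note: kinase came from lysate of stimulated human HepG2 cells; signal reports phosphorylation of biotinylated GST-cJun 1-79 at Ser73 with 10 µM ATP; series mostly up to about 57 µM; % is set by controls: 0 for no effect and ±100 for the full control effect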)
Procedure, shortened: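 Pre-activated (IL-1β/TNFα) JNK3 in HepG2 lysates phosphorylates biotin-GST-cJun(1-79), 10 uM ATP; anti-phospho-cJun(Ser73) AlphaScreen read at room temperature, pH 7.6 Tris buffer. Compounds pre-incubated 15 min as titrations.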

[3] = target: Cytochrome P450 3A4 (Homo sapiens) (UniProt P08684); experiment: qHTS Assay for Activators of Cytochrome P450 3A4 (AID 885); note: nearly all actives have a fitted effect of over 65% in size
Sequence of Cytochrome P450 3A4 (Homo sapiens) (P08684 whole entry, looked up): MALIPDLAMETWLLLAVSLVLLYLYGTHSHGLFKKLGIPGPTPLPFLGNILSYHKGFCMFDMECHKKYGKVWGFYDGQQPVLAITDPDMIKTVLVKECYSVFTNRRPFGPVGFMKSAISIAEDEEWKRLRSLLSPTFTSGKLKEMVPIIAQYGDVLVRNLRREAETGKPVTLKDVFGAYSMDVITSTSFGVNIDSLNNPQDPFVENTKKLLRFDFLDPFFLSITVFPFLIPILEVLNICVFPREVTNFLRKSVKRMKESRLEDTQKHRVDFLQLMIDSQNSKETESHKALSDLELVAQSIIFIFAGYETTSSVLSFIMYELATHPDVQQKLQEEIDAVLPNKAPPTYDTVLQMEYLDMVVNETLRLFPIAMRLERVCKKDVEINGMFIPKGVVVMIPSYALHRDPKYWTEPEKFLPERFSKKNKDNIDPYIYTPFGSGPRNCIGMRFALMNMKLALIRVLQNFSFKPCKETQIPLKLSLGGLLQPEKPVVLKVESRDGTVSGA
Procedure, shortened: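 Human CYP3A4 (20 nM) with Luciferin-PPXE at 25 uM (its KM) in 200 mM KPO4; 10 min compound preincubation, then NADPH regeneration and 60 min reaction at RT. Luciferin read by luminescence; normalized to 57 uM ketoconazole full inhibition.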

[4] = target: DNA dC->dU-editing enzyme APOBEC-3G (Homo sapiens) (UniProt Q9HC16); experiment: qHTS for inhibitors of Vif-A3G interactions: Validation (AID 588379); note: 0% is about no effect
Sequence of DNA dC->dU-editing enzyme APOBEC-3G (Homo sapiens) (Q9HC16 whole entry, looked up): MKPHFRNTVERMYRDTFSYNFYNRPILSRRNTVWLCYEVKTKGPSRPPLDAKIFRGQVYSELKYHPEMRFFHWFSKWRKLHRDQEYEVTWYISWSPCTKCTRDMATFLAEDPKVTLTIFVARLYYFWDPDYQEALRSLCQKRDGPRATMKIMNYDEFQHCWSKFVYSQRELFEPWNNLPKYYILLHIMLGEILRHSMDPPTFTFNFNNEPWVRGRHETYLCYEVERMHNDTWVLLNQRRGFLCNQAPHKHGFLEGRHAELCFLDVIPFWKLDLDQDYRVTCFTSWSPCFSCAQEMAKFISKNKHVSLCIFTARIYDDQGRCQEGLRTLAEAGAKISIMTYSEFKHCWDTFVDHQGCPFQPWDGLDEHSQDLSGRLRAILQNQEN
Procedure, shortened: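 HeLa cells stably expressing Vif and A3G-eYFP, 700 cells/well, incubated overnight at 37 deg C, then exposed to compound overnight at 37 deg C. Inhibition of Vif-mediated degradation read as increased yellow fluorescence (Ex 488/Em 500-530) by laser-scanning cytometry.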

[5] = target: Furin (Homo sapiens) (UniProt P09958); experiment: Furin counterscreen qHTS for Zika virus inhibitors (AID 1347149); note: nearly all actives have a fitted effect of over 70% in size; note: potency is the fitted concentration of half-maximal effect;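 for activity change, negative = inhibition: purified recombinant full-length human furin enzyme at 5 nM; fluorescence gain from furin cutting a BOC-RVRR-AMC peptide substrate over 15 min; top concentration of the series differs between compounds; plate controls were no-inhibitor control for no effect and no-enzyme control for full effect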
Sequence of Furin (Homo sapiens) (P09958 whole entry, looked up): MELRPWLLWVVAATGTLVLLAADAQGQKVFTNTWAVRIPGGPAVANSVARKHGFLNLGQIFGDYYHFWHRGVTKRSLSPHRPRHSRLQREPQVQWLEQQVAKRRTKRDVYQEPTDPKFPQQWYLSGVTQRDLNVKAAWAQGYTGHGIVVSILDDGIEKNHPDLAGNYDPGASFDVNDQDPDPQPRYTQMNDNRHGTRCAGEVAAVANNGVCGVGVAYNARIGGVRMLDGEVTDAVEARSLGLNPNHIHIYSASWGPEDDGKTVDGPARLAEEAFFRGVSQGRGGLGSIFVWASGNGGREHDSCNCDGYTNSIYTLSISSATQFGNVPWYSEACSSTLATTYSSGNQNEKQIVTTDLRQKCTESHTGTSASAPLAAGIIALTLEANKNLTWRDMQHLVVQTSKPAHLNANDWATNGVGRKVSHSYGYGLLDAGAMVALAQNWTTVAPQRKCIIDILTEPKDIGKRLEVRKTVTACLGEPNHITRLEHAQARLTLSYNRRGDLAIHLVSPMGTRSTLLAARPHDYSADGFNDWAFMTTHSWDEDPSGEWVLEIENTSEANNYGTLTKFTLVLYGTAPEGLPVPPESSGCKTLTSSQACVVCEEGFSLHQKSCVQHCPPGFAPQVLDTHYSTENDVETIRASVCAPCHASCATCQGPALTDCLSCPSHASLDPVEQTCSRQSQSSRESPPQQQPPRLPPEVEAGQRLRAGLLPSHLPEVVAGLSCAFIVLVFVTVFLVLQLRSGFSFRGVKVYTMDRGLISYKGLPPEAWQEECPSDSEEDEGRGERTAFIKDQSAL
Procedure, shortened: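 Fluorogenic cleavage of BOC-RVRR-AMC (2 microM final, Km ~15 µM) was monitored (ex 340, em 450 nm) at 37C after 15 min RT preincubation of 5 nM furin with compounds in HEPES pH 7.0 buffer with CaCl2 and Triton X-100. Percent inhibition was fitted to a 4-parameter Hill curve.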

[6] = tested on: Zika virus NS2B-NS3 protease (linked construct); experiment: Confirmatory screen NINDS AMC qHTS for Zika virus inhibitors (AID 1347152); note: potency is the fitted concentration of half-maximal effect; nearly all actives have a fitted effect of over 70% in size
Procedure, shortened: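 Linked NS2B-NS3 protease, 1 nM, in 10 mM Tris-HCl pH 8.0, 0.01% Tween 20; compounds preincubated 15 min at room temperature. Nle-KRR-AMC 10 microM (Km 18.3 µM); 15-min fluorescence change (340/450 nm) fitted to 4-parameter Hill.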

[7] = Confirmatory screen NINDS Rhodamine qHTS for Zika virus inhibitors (AID 1347161); note: nearly all actives have a fitted effect of over 60% in size; note: potency is the fitted concentration of half-maximal effect;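 for activity change, negative = inhibition: purified Zika NS2B-NS3 protease with linked NS2B cofactor domain and Rhodamine110 peptide substrate; series mostly up to about 110 µM; plate controls were no-inhibitor control for no effect and no-enzyme control for full effect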
Procedure, shortened: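 Rhodamine110-peptide cleavage (1.5 µM substrate) by 25 nM linked NS2B-NS3 enzyme at pH 8.0 (Tris, Tween 20), after 15 min RT preincubation with compounds; 15-min fluorescence change normalized to controls and Hill-fitted.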

[8] = Vero cells viability qHTS for Zika virus inhibitors (AID 1347167); note: % is set by controls: 0 for no effect and ±100 for the full control effect
Procedure, shortened: (§1)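 Cells seeded at 2.5 x 10^5 cells/mL in DMEM with 4% FBS and attached overnight at 37 degrees C, then exposed to compound for 24 to 48 hours. Viability read as ATP content by CellTiter Glo luminescence.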

[9] = HepG2 cells viability qHTS for Zika virus inhibitors (AID 1347168); note: % is set by controls: 0 for no effect and ±100 for the full control effect
Procedure, shortened: as §1

[10] = target: Rap guanine nucleotide exchange factor 3 (Homo sapiens) (UniProt O95398); experiment: Confirmatory qHTS for antagonist of cAMP-regulated guanine nucleotide exchange factor 3 (EPAC1) (AID 1645880); note: nearly all actives have a fitted effect of over 55% in size; note: potency is the fitted concentration of half-maximal effect
Sequence of Rap guanine nucleotide exchange factor 3 (Homo sapiens) (O95398 whole entry, looked up): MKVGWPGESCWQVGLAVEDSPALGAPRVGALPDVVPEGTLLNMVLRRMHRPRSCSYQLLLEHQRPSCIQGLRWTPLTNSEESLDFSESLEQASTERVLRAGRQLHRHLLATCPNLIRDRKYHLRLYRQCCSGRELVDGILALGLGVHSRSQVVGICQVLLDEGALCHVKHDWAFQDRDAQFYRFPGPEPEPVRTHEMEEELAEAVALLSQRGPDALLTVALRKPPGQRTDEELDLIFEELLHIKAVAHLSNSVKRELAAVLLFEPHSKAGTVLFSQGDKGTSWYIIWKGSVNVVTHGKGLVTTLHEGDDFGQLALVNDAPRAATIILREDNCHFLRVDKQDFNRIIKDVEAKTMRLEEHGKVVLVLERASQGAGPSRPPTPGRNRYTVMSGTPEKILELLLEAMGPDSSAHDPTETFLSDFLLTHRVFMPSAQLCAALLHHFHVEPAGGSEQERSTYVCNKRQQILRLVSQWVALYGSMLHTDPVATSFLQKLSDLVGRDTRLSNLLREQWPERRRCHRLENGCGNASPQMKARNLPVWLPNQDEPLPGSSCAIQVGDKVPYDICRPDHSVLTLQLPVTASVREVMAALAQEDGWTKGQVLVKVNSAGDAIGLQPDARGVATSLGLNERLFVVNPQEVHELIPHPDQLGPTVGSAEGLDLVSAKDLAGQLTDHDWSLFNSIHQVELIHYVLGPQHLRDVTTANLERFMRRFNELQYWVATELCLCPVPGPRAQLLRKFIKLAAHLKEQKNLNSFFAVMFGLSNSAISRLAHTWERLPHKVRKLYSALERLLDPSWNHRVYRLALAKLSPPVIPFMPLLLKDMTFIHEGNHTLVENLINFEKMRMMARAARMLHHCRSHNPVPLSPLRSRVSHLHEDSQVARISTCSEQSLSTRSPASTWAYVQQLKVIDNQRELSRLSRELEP
Procedure, shortened: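 Nucleotide exchange uses 100 nM EPAC1, 250 nM RAP1B-BODIPY-GDP and 50 uM GDP, with compounds in a concentration-titration series. After 5 min at room temperature, fluorescence (480 nm ex/540 nm em) is read every 5 min for 30 min. Data are normalized to control ATA and DMSO.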

[11] = target: Rap guanine nucleotide exchange factor 3 (Homo sapiens) (UniProt O95398); experiment: Confirmatory qHTS for agonist of cAMP-regulated guanine nucleotide exchange factor 3 (EPAC1) (AID 1645881);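 note: EPAC1 catalysed release of BODIPY-GDP from Rap1B seen as fluorescence loss; 100% = effect of cAMP agonist control; nearly all actives have a fitted effect of over 75% in size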
[12] = target: Rap guanine nucleotide exchange factor 4 (Homo sapiens) (UniProt Q8WZA2); experiment: Confirmatory qHTS for antagonist of cAMP-regulated guanine nucleotide exchange factor 4 (EPAC2) (AID 1645885); note: % is set by controls: 0 for no effect and ±100 for the full control effect; nearly all actives have a fitted effect of over 25% in size
Sequence of Rap guanine nucleotide exchange factor 4 (Homo sapiens) (Q8WZA2 whole entry, looked up): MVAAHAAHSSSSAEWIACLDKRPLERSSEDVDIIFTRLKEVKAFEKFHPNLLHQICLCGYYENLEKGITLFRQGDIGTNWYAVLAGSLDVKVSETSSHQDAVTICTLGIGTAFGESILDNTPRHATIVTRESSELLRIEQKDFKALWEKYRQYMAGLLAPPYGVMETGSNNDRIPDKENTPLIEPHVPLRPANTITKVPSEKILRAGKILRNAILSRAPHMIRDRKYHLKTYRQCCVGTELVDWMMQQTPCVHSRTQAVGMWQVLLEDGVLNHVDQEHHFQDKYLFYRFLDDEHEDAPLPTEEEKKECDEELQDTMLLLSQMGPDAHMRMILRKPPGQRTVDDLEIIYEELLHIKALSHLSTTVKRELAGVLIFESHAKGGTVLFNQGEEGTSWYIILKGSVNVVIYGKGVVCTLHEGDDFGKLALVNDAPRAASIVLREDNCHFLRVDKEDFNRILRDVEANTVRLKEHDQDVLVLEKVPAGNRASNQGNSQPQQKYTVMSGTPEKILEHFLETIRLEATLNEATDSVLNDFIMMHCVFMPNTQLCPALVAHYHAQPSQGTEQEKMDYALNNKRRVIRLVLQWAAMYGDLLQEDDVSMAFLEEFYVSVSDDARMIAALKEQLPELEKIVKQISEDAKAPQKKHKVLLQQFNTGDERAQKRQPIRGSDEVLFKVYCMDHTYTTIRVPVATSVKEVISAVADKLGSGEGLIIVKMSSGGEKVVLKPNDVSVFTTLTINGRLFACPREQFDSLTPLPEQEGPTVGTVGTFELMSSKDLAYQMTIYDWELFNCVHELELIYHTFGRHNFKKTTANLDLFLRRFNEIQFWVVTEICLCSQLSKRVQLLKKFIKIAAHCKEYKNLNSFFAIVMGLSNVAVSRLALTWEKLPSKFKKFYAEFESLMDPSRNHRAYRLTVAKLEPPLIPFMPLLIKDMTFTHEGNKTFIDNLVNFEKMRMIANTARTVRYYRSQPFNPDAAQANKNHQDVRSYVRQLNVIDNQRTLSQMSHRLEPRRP

[13] = tested on: Zika virus NS2B-NS3 protease (unlinked complex); experiment: Confirmatory screen GU AMC qHTS for Zika virus inhibitors (AID 1347153);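 note: enzyme at 25 nM with substrate at 10 µM below its Km of 18.3 µM; potency is the fitted concentration of half-maximal effect; nearly all actives have a fitted effect of over 70% in size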
Procedure, shortened: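 Unlinked NS2B-NS3 complex (25 nM) in 10 mM Tris-HCl pH 8.0, 0.01% Tween 20 preincubated 15 min with compound, then 10 microM Bz-Nle-KRR-AMC (Km 18.3 µM). Fluorescence change over 15 min, normalized, Hill-fitted.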

[14] = Tertiary RLuc qRT-PCR qHTS assay for Zika virus inhibitors (AID 1347169); note: top concentration of the series differs between compounds; % is set by controls: 0 for no effect and ±100 for the full control effect; nearly all actives have a fitted effect of over 55% in size
Procedure, shortened: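 Vero cells (1,000/well) infected with recombinant ZIKV-RLuc (Cambodian) at MOI 1-2 after compound addition, 48-72 hrs at 37 degrees C. Live-cell Renilla luciferase substrate added; luminescence read after 1-1.5 hrs.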

[15] = Primary qHTS for small molecule stabilizers of the endoplasmic reticulum resident proteome: Secreted ER Calcium Modulated Protein (SERCaMP) assay (AID 1508630); note: % is set by controls: 0 for no effect and ±100 for the full control effect
Procedure, shortened: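 GLuc-SERCaMP-expressing SH-SY5Y cells, pretreated 16 h with compound, are challenged with thapsigargin to empty ER calcium stores; after 4 h, coelenterazine is added directly to the medium and luminescence is imaged.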

[16] = Confirmatory screen GU Rhodamine qHTS for Zika virus inhibitors qHTS (AID 1347157); note: nearly all actives have a fitted effect of over 70% in size; note: potency is the fitted concentration of half-maximal effect;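 for activity change, negative = inhibition: plate controls were no-inhibitor wells for no effect and no-enzyme wells for full effect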
Procedure, shortened: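 Compounds, tested up to 114 microM, were incubated for 15 minutes with 25 nM unlinked NS2B-NS3 protease at pH 8.0. Cleavage of 1.5 microM Rhodamine110 substrate was then followed by fluorescence for 15 minutes.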

[17] = tested on: Zika virus NS2B-NS3 protease (linked); experiment: 384 well plate NINDS AMC confirmatory qHTS for Zika virus inhibitors (AID 1347163); note: nearly all actives have a fitted effect of over 50% in size; note: potency is the fitted concentration of half-maximal effect;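 for activity change, negative = inhibition: linked protease at 5 30 or 60 nM final depending on run; fluorescence of AMC released from Ac-VKTGKR-AMC peptide cleaved by the protease; top concentration of the series differs between compounds; 0% = no-inhibitor control and -100% = no-enzyme control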
Procedure, shortened: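 Linked NS2B-NS3 protease (final 5 nM, 30 nM or 60 nM) was preincubated with compounds (final up to 1 mM) for ~15 minutes. Ac-VKTGKR-AMC substrate (final 30 microM) then reacted for 25 minutes at room temperature in the dark. Fluorescence (ex 355/em 460 nm) was normalized to no-enzyme and no-inhibitor controls.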

[18] = tested on: Zika virus NS2B-NS3 protease (linked construct); experiment: 384 well plate NINDS Rhodamine confirmatory qHTS for Zika virus inhibitors (AID 1347164);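 note: fluorescence from protease cleavage of Ac-LKRR-rhodamine 110 substrate; potency is the fitted concentration of half-maximal effect; nearly all actives have a fitted effect of over 65% in size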
Procedure, shortened: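 Linked NS2B-NS3 protease (final 5, 30 or 60 nM) preincubated ~15 minutes with compounds, then 10 microM Ac-LKRR-Rhodamine 110 added. Fluorescence (485/538 nm) read after 25 minutes at room temperature, normalized to no-enzyme and no-inhibitor controls.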

[19] = target: Rap guanine nucleotide exchange factor 4 (Homo sapiens) (UniProt Q8WZA2); experiment: Confirmatory qHTS for agonist of cAMP-regulated guanine nucleotide exchange factor 4 (EPAC2) (AID 1645884);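 note: nucleotide exchange releases bodipy-GDP from Rap1 and this lowers its fluorescence; % is set by controls: 0 for no effect and ±100 for the full control effect; nearly all actives have a fitted effect of over 65% in size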
[20] = target: Rap guanine nucleotide exchange factor 3 (Homo sapiens) (UniProt O95398); experiment: Counterscreen qHTS for antagonist of cAMP-regulated guanine nucleotide exchange factor 3 (EPAC1) (AID 1645888);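 note: fluorescence loss as bound BODIPY-GDP is released from Rap1B; % of control where 0% means no effect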
Procedure, shortened: (§2)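 Rap1B–BODIPY-GDP (250 nM) with 50 uM GDP; compounds pin-transferred to 9.74 nM–152 uM final (activator) or from 7.32 nM upwards (inhibitor). Fluorescence Ex/Em 480/540 nm read at 5 and 30 min, then after adding cAMP or buffer, at room temperature.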

[21] = target: Rap guanine nucleotide exchange factor 3 (Homo sapiens) (UniProt O95398); experiment: Counterscreen qHTS for agonist of cAMP-regulated guanine nucleotide exchange factor 3 (EPAC1) (AID 1645889); note: % of control where 0% means no effect; nearly all actives have a fitted effect of over 40% in size
Procedure, shortened: as §2

[22] = ZIKV-mCherry secondary qHTS for Zika virus inhibitors (AID 1347158); note: top concentration of the series differs between compounds
Procedure, shortened: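 Vero cells (5,000/well) were given compound, then infected with ZIKV-mCherry at MOI 1 for 48–72 h at 37 °C. After PFA fixation and Hoechst staining, imaging gave percent mCherry-positive cells. The positivity threshold was RFU above 450, 3 SD over negative controls.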

COc1ccc(-c2nc(C(=O)N3CCN(C)CC3)sc2-c2ccc(OC)cc2)cc1
inactive: Potency [1] > 46 µM | Potency [2] | Potency [3] | Potency [4] | Potency [7] | Potency [8] | Potency [9] | Potency [10] | outcome [11] | Potency [12]
active: Potency [5] 13.5 µM | Potency [6] 24.1 µM

COc1ccccc1N1CCN(CCn2c(=O)c3c(c4ccccc4n3C)n(C)c2=O)CC1
inactive: Potency [8] | Potency [9] | Potency [14] | Potency [15]
active: Potency [5] 24.1 µM | Potency [6] 27.1 µM | Potency [13] 24.1 µM

Cc1ccc2nc(-c3ccc(N=Nc4cc(S(=O)(=O)O)c5ccccc5c4O)cc3)sc2c1S(=O)(=O)O
inactive: Potency [17] | Potency [14]
active: Potency [5] 59.1 µM | Potency [16] 3.16 µM | Potency [7] 2.82 µM | Potency [18] 15.8 µM

COc1ccc(S(=O)(=O)c2cc(NS(=O)(=O)c3ccc(Cl)cc3)c(C)c(C)c2O)cc1
inactive: Potency [5] | Potency [16] | Potency [7] | Potency [14]

O=C(CNC(=O)c1ccc(Cl)cc1)OCc1cc(=O)n2nc(C3CCCCC3)sc2n1
inactive: Potency [5] | Potency [16] | Potency [7] | Potency [14]

O=C(O)CCc1ccc(-c2ccc(Cl)cc2)n1-c1cccc(C(F)(F)F)c1
active: Potency [16] 7.08 µM | Potency [7] 11.2 µM | Potency [18] 44.7 µM
inactive: Potency [5] | outcome [11] | outcome [19] | activity change, negative = inhibition [12] 25.6% [at 12.7 µM] | outcome [20] | Potency [21]

COc1cc(C2Nc3ccccc3-c3nnc(SCc4ccc(Cl)cc4)nc3O2)ccc1OCC(=O)O (centres undefined)
active: Potency [16] 28.2 µM | Potency [7] 25.1 µM | Potency [17] 282 µM | Potency [18] 79.4 µM
inactive: Potency [5] | Potency [22] | Potency [14]

O=C(CNc1nnc(-c2ccc([S+](=O)([O-])N3CCCC3)cc2)n1-c1ccccc1)Nc1ccc(C(=O)O)cc1
inactive: Potency [5] | Potency [16] | Potency [7]

O=C(O)c1c(-c2ccccc2)oc2ccc(OCc3ccc(Cl)c(Cl)c3)cc12
inactive: Potency [17] | Potency [14] | outcome [11] | outcome [19] | activity change, negative = inhibition [12] 10.2% [at 12.7 µM] | outcome [20] | Potency [21]
active: Potency [5] 66.3 µM | Potency [16] 17.8 µM | Potency [7] 3.98 µM | Potency [18] 17.8 µM | Potency [10] 75.7 µM
